The list is not random: actives were taken first. Their share in the collection is about 4.9%.
Beta cell apopt – blocks beta cell apoptosis | protection from apoptosis, % (concentration not given with the values) | 300,000 tested, 0.8% active | AID 435005 | INS-1E cytokine-induced death, ATP luminescence, 48 h; percent of positive-control rescue, neutral wells zero;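 active = Every replicate reaches about 75%, or at least half do and their mean reaches it too, limit read from the data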;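 note: 0% = cytokine-treated negative control wells and 100% = positive control rescue; higher means more ATP so stronger rescue from cytokine killing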
CSC inhib – cancer stem cell inhibition | AID 2717 | cancer stem cell-like cells viability, luminescence | 300,000 tested, 1.1% active | inhibition, % at 7.5 µM; in the data active = inhibition above about 75%; tested in HMLE shEcad cells
Mdm2-MdmX inh – disrupts the human Mdm2-MdmX interaction; inhibition, % at 8 µM; SaOS-2 split-luciferase Mdm2/MdmX complementation, luminescence; O15151+Q00987; 330,000 tested, 3% active;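 active = inhibition of at least 50% at 8 µM in the primary screen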
Target sequence (O15151 whole entry, looked up): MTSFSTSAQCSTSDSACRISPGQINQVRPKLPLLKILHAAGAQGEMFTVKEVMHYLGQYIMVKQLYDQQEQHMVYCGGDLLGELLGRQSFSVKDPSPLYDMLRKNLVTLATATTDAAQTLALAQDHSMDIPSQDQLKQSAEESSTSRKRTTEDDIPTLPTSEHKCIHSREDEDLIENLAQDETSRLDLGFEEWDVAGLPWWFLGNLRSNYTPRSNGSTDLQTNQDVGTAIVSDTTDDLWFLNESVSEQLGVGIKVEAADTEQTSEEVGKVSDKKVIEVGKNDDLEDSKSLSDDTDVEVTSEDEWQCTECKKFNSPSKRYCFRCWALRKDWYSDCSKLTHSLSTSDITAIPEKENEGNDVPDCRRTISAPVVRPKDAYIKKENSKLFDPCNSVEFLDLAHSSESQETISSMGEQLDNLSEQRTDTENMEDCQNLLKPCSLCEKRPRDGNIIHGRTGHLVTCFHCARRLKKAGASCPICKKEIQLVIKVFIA
Target sequence (Q00987 whole entry, looked up): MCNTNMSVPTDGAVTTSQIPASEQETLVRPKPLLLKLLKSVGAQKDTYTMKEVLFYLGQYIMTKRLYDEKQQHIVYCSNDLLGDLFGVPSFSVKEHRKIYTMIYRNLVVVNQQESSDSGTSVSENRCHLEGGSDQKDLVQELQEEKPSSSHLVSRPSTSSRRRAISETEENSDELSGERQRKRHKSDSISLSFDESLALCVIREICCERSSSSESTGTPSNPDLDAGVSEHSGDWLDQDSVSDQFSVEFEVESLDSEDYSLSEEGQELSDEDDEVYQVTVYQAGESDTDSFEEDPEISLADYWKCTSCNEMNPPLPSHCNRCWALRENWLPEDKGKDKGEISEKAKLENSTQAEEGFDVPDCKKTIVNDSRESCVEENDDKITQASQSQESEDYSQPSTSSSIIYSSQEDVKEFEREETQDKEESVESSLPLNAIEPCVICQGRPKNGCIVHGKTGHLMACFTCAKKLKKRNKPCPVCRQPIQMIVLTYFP
PP1 inh – PP1-alpha (human) inhibition in PP5 counter-screen | P62136 | inhibition, % at 6.7 µM | 320,000 tested, 0.9% active | purified PP1alpha, OMFP fluorescence;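 active = inhibition above the mean inhibition of all tested compounds plus 3 SD, computed separately for each screening campaign, cut at about 15% in these data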
PP5 inh – inhibitors of human protein phosphatase 5 (PP5) | P53041 | purified PP5c, OMFP substrate fluorescence | inhibition, % at 6.7 µM | 320,000 tested, 0.18% active;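 active = inhibition above the campaign's mean inhibition across all tested compounds plus 3 SD, cut at about 9.5% in these data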;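 note: 0% = DMSO only and 100% = 100 µM cantharidin control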
Calb FLC – affects C. albicans growth with fluconazole; C. albicans CaCi-2 (fluconazole-resistant clinical isolate) + fluconazole, Alamar Blue growth, 48 h; growth inhibition, % (concentration not given with the values); 300,000 tested, 0.57% active; AID 1979;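 active = growth inhibition above about 58% in most replicates, limit read from the data, passing the limit was not always enough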;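 note: all wells also contain fluconazole at 8 µg/ml as a sub-toxic cotreatment; 0% = median of DMSO wells and 100% = median of geldanamycin control wells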
* hit, by the source's call; ? = inconclusive; . = no result shown.

SMILES	Beta cell apopt	CSC inhib	Mdm2-MdmX inh	PP1 inh	PP5 inh	Calb FLC
O=C(Cc1ccccc1)NNc1ccc2ccccc2c1	3	88*	28	-4	0	?
Cc1ccc(S(=O)(=O)CC(C)N2CCOCC2)c(S(=O)(=O)CC(C)N2CCOCC2)c1 (configuration not stated)	.	-9	-16	-3	-3	103*
Cc1ccc(CNc2cnn(C34CC5CC(CC(C5)C3)C4)c(=O)c2Cl)cc1	5	78*	30	2	0	3
O=C(O)C1CCCN1S(=O)(=O)c1cccc2nsnc12 (configuration not stated)	0	-13	11	-1	0	3
O=C(N/N=C/c1cc(Br)c(O)c(Br)c1O)c1ccc2c(c1)OCCO2	91*	50	29	1	1	-24
O=C(CN(Cc1ccco1)Cc1ccco1)Nc1cc(S(=O)(=O)N2CCCCC2)ccc1Cl	101*	.	41	9	2	.
CC(=O)N1c2ccc(S(=O)(=O)N3CCC(C(=O)N4CCN(c5cccc(C(F)(F)F)c5)CC4)CC3)cc2CC1C (configuration not stated)	92*	8	26	2	0	-12
COC(=O)c1ccc(C(NC(=O)OCc2ccccc2)/C(F)=C/[C@@H](C)C(=O)NCc2ccc(-c3ccccc3)cc2)cc1 (some centres not stated)	-2	8	38	5	1	.
CSc1ccccc1NC(=O)c1cc(-c2cccnc2)nc2ccc(Br)cc12	14	2	34	17*	5	-2
COc1ccc(N2CCN(c3nc4ccc(C)cn4c(=O)c3C=O)CC2)cc1	-1	-6	24	-3	2	41
CS(=O)(=O)c1nc2ccccc2n1Cc1ccccc1	-5	7	35	-2	-2	11
CCC(C)(C)NC(=O)CCn1c(-c2ccccc2)cc(C(C)=O)c1C	2	-2	-1	0	1	2
CCn1c(C)nc2cc(C(N)=O)ccc21	-2	2	-39	0	-1	-2
CCOc1ccc(-c2cc(C(=O)NCCCn3ccnc3)c3ccccc3n2)cc1	8	0	8	3	-1	4
Cc1cccc(-c2oc3ccccc3c2C#CCCCCO)c1	-1	101*	30	-2	6	-18
N#CC1=C(N)Oc2c(ccc3cccnc23)C1c1cccnc1 (configuration not stated)	99*	68	29	1	0	104*
CC(=O)N1c2ccc(S(=O)(=O)N(C)CC(=O)NC(C)c3ccccc3)cc2CC1C (configuration not stated)	-4	-16	14	3	1	-8
CCOC(=O)c1sc(Nc2nc3c(OC)cccc3s2)nc1C	21	32	3	-1	5	78*
Cc1ccc(Cn2c(=N)n(CC(=O)c3ccccc3)c3ccccc32)cc1	98*	14	33	8	-2	-28
COc1ccc(CCNC(=O)C(C(=O)c2ccc(F)cc2)n2ccccc2=O)cc1OC (configuration not stated)	-1	-13	2	5	-1	-7
CNc1[nH]c(=O)[nH]c(=O)c1N=Nc1cc(Cl)ccc1Cl	1	3	-7	1	-1	-7
c1ccc(Nc2ccccn2)cc1	-5	-5	13	-1	0	-1
Cc1ccccc1NCc1ccc([N+](=O)[O-])s1	-7	94*	-17	-2	3	7
CCCCCCC(C)n1[nH]c(=O)c2c(C)cc(C)nc21 (configuration not stated)	1	-17	16	7	1	0
CC(NC(=O)C1CCC(CNS(=O)(=O)c2ccccc2)CC1)c1ccc2c(c1)OCCO2 (configuration not stated)	4	-5	7	-2	0	10
SMILES	Beta cell apopt	CSC inhib	Mdm2-MdmX inh	PP1 inh	PP5 inh	Calb FLC
O=C(Nc1cnn(C23CC4CC(CC(C4)C2)C3)c1)c1cc(-c2ccccc2)on1	14	81*	-13	-2	-2	20
CC(Nc1nc(-c2cccc(Br)c2)cs1)c1nc2cc(Cl)c(N3CCCCC3)cc2n1CCOCCO (configuration not stated)	4	29	29	1	2	-17
O=C(Nc1ccccc1)c1cc(S(=O)(=O)N2CCCCC2)ccc1N1CCOCC1	.	.	-7	-1	3	.
O=C1CC(N(CCc2ccccc2)C(=S)Nc2ccccc2)C(=O)N1c1ccccc1 (configuration not stated)	4	79*	30	5	4	3
CCN(CC(=O)NCc1cccs1)C(=O)c1cc(S(=O)(=O)NCc2ccccc2)ccc1C	2	.	10	-2	-1	0
Cc1ccccc1N1CCN(Cc2c[nH]c3ccccc23)CC1	111*	30	9	1	1	-18
COc1ccc(OC)c(/C=N/NC(=O)c2[nH]nc3c2CCc2ccccc2-3)c1	0	-4	-18	4	2	-14
CCCCCCc1cc2cc(-c3nnc(-c4cc(OC)c(OC)c(OC)c4)o3)c(=O)oc2cc1O	5	77*	10	-2	-3	-8
COc1ncccc1-c1nnn(-c2ccc(F)cc2)n1	5	4	-97	2	-1	-5
COc1ccc(NC(=O)c2ccc(NCCCN3CCOCC3)c([N+](=O)[O-])c2)cc1	-4	-3	5	1	3	2
Cc1ccc(C(=O)N(Nc2nc3ccccc3s2)C(=O)c2ccc(C)cc2)cc1	5	-7	8	2	0	8
Cc1ccc(Cc2cnc(N3C(=N)SC(C)C3=O)s2)cc1 (configuration not stated)	8	43	10	2	0	82*
O=C(O)C1=CC(=C(c2ccc(O)c(C(=O)O)c2)c2ccc(O)c(C(=O)O)c2)C=CC1=O	0	-14	.	82*	-1	.
NS(=O)(=O)c1ccc(NC(=O)COC(=O)c2cnc(Cl)c(Cl)c2)cc1	5	4	15	-2	1	2
Cc1nc(NC(=O)c2c(-c3ccccc3)noc2C)sc1C(=O)N(C)C	4	24	-2	.	.	120*
COc1cc(CSc2nnnn2-c2ccc(C)cc2)cc(OC)c1OC	102*	-12	37	-7	4	10
CCOc1cc(C2NN=C(c3ccc(C)cc3)S2)ccc1O (configuration not stated)	0	105*	.	-3	-1	.
NC(=O)CSc1nnc2ccc(-c3ccc(F)cc3)nn12	-5	-15	0	0	-1	0
CN(/N=C/c1cc(Cl)cc(Cl)c1O)C(=S)NC(C)(C)C	15	100*	8	-7	1	-5
C=C1CCN([C@@H](C)C(=O)NCc2ccc(OC)cc2)S(=O)(=O)c2ccccc21	0	-2	8	-4	0	1
COc1ccc(/C=C/C2=CC(C)(C)NC(=S)N2)cc1OC	1	-1	8	-1	1	0
COc1cccc(-c2cccc(NC(=O)C3CCN(C4CCOCC4)CC3)c2)c1	.	.	3	-4	2	-14
